Compound activity: PubChem, National Center for Advancing Translational Sciences (NCATS)
Only some compounds are listed: those with a hit (about 11% of all), similar ones and a draw of the others.
ALOX12 inhib: blocks human 12-lipoxygenase activity. P18054. purified 12-hLO, xylenol orange hydroperoxide absorbance. Potency, µM (highest dose often 57.1 µM), without a hit: at the top dose activity change, negative = inhibition, actives largely listed as inhibitors. actives 0.12% (n = 150,000); active = well fitted curve in the direction sought with a large enough effect; inconclusive = small, poorly fitted or top-dose-only effect, or another doubt; inactive = no such curve, though single readings can be large; an effect the other way counts as inactive or inconclusive; note: potency is the fitted concentration of half-maximal effect; nearly all actives have a fitted effect of over 55% in size
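Purified human 12hLO (150 nM), preincubated 15 min with compound, then 40 uM arachidonic acid for 30 min, room temperature, Hepes pH 7.0 with 0.01% Triton X-100. Hydroperoxide detected by ferrous iron/xylenol orange; 573/405 nm absorbance ratio gives reaction progress.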
IMPase Li inh: IMPase inhibition in cells with lithium potentiation; actives 0.35% (n = 210,000); CHO-M1 cells, IP1 TR-FRET (IP-One), carbachol + lithium; AID 1457; Potency, µM (series often up to 59.4 µM), inactives show at the highest dose activity, negative = IMPase inhibition, actives largely listed as inhibitors; active = well fitted curve in the direction sought with a large enough effect; inconclusive = small, poorly fitted or top-dose-only effect, or another doubt; inactive = no such curve, though single readings can be large; an effect the other way counts as inactive or inconclusive;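 note: IP1 builds up when IMPase is blocked and the TR-FRET signal falls; potency is the fitted concentration of half-maximal effect; plate controls were basal vehicle for no effect and high inhibitor control for full effect; nearly all actives have a fitted effect of over 50% in size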
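Readout is a homogeneous TR-FRET IP1 immunoassay (Ex 320, Em 665 and 620), where raised cytosolic IP1 lowers signal. Cells were CHO-M1 treated 30 min at 37C with test compounds plus a little lithium; AC50 values came from Hill-equation fitting.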
ALDH1A1 inh: ALDH1A1 (human) enzyme inhibition | actives 7.3% (n = 220,000) | P00352 | Potency, µM (series often up to 75.3 µM), inactives show top-dose activity, negative = inhibition, most hits filed as inhibitors | Purified ALDH1A1, NADH fluorescence, propionaldehyde substrate;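 note: potency is the fitted concentration of half-maximal effect; plate controls were no enzyme wells and a reference inhibitor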
Target sequence (P00352 whole entry, looked up): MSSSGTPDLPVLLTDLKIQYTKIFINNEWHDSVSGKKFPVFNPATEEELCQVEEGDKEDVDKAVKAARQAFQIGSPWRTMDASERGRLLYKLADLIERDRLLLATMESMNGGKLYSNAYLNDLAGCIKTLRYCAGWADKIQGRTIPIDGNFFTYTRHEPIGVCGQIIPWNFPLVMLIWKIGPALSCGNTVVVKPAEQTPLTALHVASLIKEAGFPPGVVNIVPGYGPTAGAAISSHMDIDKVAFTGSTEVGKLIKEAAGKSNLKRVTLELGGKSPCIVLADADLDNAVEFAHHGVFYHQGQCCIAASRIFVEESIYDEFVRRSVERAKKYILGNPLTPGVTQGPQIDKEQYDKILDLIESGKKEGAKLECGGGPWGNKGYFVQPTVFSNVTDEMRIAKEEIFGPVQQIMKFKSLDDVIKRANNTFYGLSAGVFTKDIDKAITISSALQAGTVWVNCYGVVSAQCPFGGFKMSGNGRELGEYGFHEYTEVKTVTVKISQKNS
PNC assembly inh: inhibitors of perinucleolar compartment assembly | PC3M PTB-GFP, PNC prevalence imaging, 16 h; hits give low values | activity change (PNC), negative = inhibition, % at 10 µM | actives 3.1% (n = 140,000);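 active = readout at or below -70, meaning at least 70% loss of cells showing the perinucleolar compartment, a nuclear body marking cancer cells; inconclusive = readout between -30 and a set limit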;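 note: plate controls were DMSO wells for no effect and camptothecin positive control wells for full effect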
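PC3M cells stably expressing PTB-GFP, 750–1000 cells/well, treated 16 h at 37 °C with compound (23 nl of library stock), in duplicate. After paraformaldehyde fixation and Hoechst stain, imaged at 20x; PNC prevalence scored by image analysis.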
IMPase inh: IMPase inhibition in cells; P97697; CHO-M1 cells, IP1 accumulation, HTRF TR-FRET ratio; inhibition (IP1 accumulation), % at 46.1 µM; 120,000 tested, under 10 active; active = well fitted curve in the direction sought with a large enough effect in the signal ratio, not every such curve was filed as active; inconclusive = small, poorly fitted or top-dose-only effect, or a change in a side signal; inactive = no such curve, though single readings can be large or run the other way; the % refers to the signal ratio;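 note: cells stimulated with carbachol in lithium chloride buffer; plate controls were DMSO basal wells for no effect and reference inhibitor wells for full effect; higher means more IMPase inhibition seen as more IP1 and lower FRET ratio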
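The IP-One HTRF competitive assay in carbachol-stimulated CHO-M1 cells quantifies cellular IP1. Compounds spanned up to 46 uM final, and activity is expressed as AC50 from concentration-response fits of the ratio and donor data.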
HPGD block: blocks human HPGD enzyme activity; purified HPGD, NADH fluorescence kinetic, PGE2 substrate; Potency, µM, for inactives: at the highest dose activity change, negative = inhibition, hits mostly inhibitors; actives 4.3% (n = 150,000); note: potency is the fitted concentration of half-maximal effect
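NADH formation kinetics: reaction with 30 uM PGE2 and 1 mM NAD+ (final), 20 nM enzyme, Tris-HCl pH 8 with Tween 20, after 15 min compound preincubation at room temperature. Fluorescence change, last versus first of five reads.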
Starred values were filed as active, the others as inactive; ? = inconclusive; . = no result given; [ ] = dose if it differs, or a comment. Unless noted, calls come from the whole dose curve; as a rule, active = well fitted inhibition curve with a large enough effect (not every such curve was filed as active); inconclusive = small, poorly fitted or top-dose-only effect, or another doubt; inactive = no such curve, though single readings can be large or run the other way. Unless noted, % is set by controls: 0 for no effect and ±100 for the full control effect.

SMILES | ALOX12 inhib | IMPase Li inh | ALDH1A1 inh | PNC assembly inh | IMPase inh | HPGD block
C=CCc1ccccc1OCC(O)CNC (stereo unspecified) | 5% | 6%[38.3 µM] | 22µM* | 23 | 3 | -3%
COCCNC(=O)CSc1nc2ccccc2c(=O)n1CCC(=O)NCCc1ccc(OC)c(OC)c1 | . | -2% | 14µM* | . | . | .
CCOC(=O)c1sc(N=NC2=C(O)CCCC2=O)c(C(=O)OCC)c1C | . | 24% | ? | . | . | .
CCOC(=O)c1c(-c2ccccc2)oc2ccc(N(C(C)=O)S(=O)(=O)c3ccc(CC)cc3)cc12 | . | . | . | . | 1 | .
CCCCNC(=O)CCn1nc(-c2ccccc2)ccc1=O | -1% | -27%[38.3 µM] | 6% | ? | 7 | -7%
COc1ccccc1C(=O)Nc1cccc(N(C)S(C)(=O)=O)c1 | 0% | 2% | -4% | -100* | -3 | -14%
CCOc1ccc(NC(=S)N(CCN2CCOCC2)Cc2ccc3c(c2)CCCN3CC)cc1 | . | 3% | 13µM* | . | . | .
C[C@H](NC(=O)Cn1cncn1)c1ccccc1 | 4% | 6%[38.3 µM] | -49% | -100* | 10 | -18%
Cc1sc2nc(SCC(=O)N3CCCC3)[nH]c(=O)c2c1C | 2% | 28%[38.3 µM] | ? | -80* | 20 | 18µM*
CCOc1ccc(NC(=S)Nc2ccc(OC(F)(F)F)cc2)cc1 | -10% | -1% | -8% | 38 | -6 | -9%
C[N+]1(C)CCc2cc(O)c(O)cc2[C@H]1Cc1ccc(O)c(O)c1 | -11%[11.4 µM] | 17% | 4%[13.5 µM] | . | . | -3%
O=C(/C=C/c1ccncc1)c1ccc(NC(=O)c2ccccc2F)cc1 | -2% | 12% | ? | 49 | . | 25µM*
Clc1ccccc1-c1nnc(-c2ccccc2Cl)o1 | -3% | 13% | -9% | 19 | 9 | 16µM*
CN1CCN(c2ncncc2-c2cccnc2)CC1 | . | 11% | ? | . | . | .
COc1ccc(NC(=S)NC(=O)/C=C/c2ccco2)cc1 | . | 10% | 7.1µM* | . | . | .
Cc1[nH]c(C)c(Cl)c(=O)c1Cl | -2% | 6% | -3% | . | . | 2%
CC(C)C[C@@H](CC(=O)N[C@@H](CCCN)CC(=O)N[C@@H]1CCNC[C@H]1C(=O)N[C@H](CC(=O)N[C@@H](CCC(=O)O)CC(=O)O)Cc1ccccc1)NC(=O)[C@@H]1CCCC[C@H]1N | -1% | -11% | -12% | . | . | -3%
CC(C)CNC(=O)[C@H](Cc1ccccc1)NC(=O)c1ccco1 | -8% | 39%[38.3 µM] | 40µM* | -11 | 2 | -7%
CCOC(=O)c1c(NC(=O)CS(=O)(=O)c2cn(CC)c3ccccc23)sc2c1CCCCC2 | -2% | 5% | 10µM* | 51 | . | -10%
COc1ccc(NC(=O)COC(=O)c2ccc(O)cc2)c([N+](=O)[O-])c1 | . | 16% | 4% | . | . | .
C=CCn1c(SCC(=O)Nc2ccc3c(c2)OCO3)nnc1-c1ccccc1O | 0% | 21%[38.3 µM] | -3% | 6 | -1 | -19%
C=CCSc1nn2c(=O)c3ccccc3nc2s1 | -1% | -3%[38.3 µM] | 4% | 4 | 1 | -7%
COc1cc2c(cc1OC)CN(C(=O)C(C)(C)C)CC2 | 3% | -6%[38.3 µM] | 5% | -106* | -6 | -17%
Cc1ccc(C(=O)Oc2oc(-c3ccco3)nc2C=Nc2ccccc2)cc1 | 4% | 0%[38.3 µM] | ? | 2 | 3 | 7.1µM*
CC1CCN(C(=O)/C=C/c2ccc(C(C)(C)C)cc2)CC1 | -2% | 9% | 5% | 27 | . | 16µM*
SMILES | ALOX12 inhib | IMPase Li inh | ALDH1A1 inh | PNC assembly inh | IMPase inh | HPGD block
COc1ccc(N2C(=O)CC(Sc3nnc(-c4ccccc4F)n3C)C2=O)cc1 (stereo unspecified) | . | -15% | 1.8µM* | . | . | .
O=C1C=C(N2CCCCC2)C2(CCCCC2)O1 | . | 12% | 10µM* | . | . | .
CCOc1ccc(OCc2ccc(C(=O)OCc3ccccn3)o2)cc1 | 1% | 8%[38.3 µM] | ? | -13 | 4 | 25µM*
CCOc1ccc(CN(CCC#N)C(=S)NC(=O)c2ccccc2)cc1 | 1% | 0% | ? | -13 | -1 | -9%
CCOc1cc(C=O)cc(Br)c1OCC(N)=O | . | 0% | 7.9µM* | . | . | .
CC(C)OC(=O)c1c(NC(=O)CCC(=O)O)sc2c1CCCCC2 | -4% | -11% | -7% | 24 | . | -4%
O=C(Oc1ccc2c(-c3ccccc3)cc(=O)oc2c1)c1cccs1 | -6% | -2% | 11µM* | -4 | . | ?
CC1=C(C(=O)OC2CCCCCC2)C(c2cccc(Cl)c2)CC(=O)N1 (stereo unspecified) | . | . | . | . | 12 | .
CC1=NN(c2ccc(C(F)(F)F)cn2)C(=O)C1 | 2% | -8% | 22µM* | 13 | . | -9%
N#Cc1c(-c2cccs2)cc(C2CC2)nc1SCC(N)=O | 3% | ? | ? | 23 | -27 | ?
CC(C)CCNC(=O)c1ccc(C2SCC(=O)N2Cc2ccco2)cc1 (stereo unspecified) | -7% | 12% | ? | -110* | 8 | ?
CC(C)CN(CCCNC(=O)CC1Oc2ccccc2NC1=O)CC(C)C (stereo unspecified) | 0% | 8%[38.3 µM] | 6% | 43 | 11[1.84 µM] | 4%
CC(=O)OCC(=O)[C@@]1(O)CCC2C3C[C@H](C)C4=CC(=O)C=CC4(C)C3C(O)CC21C (stereo partly specified) | -1%[0.00818 µM] | 15% | 0% | . | . | -5%
O=C(N/C(=C\c1cccc([N+](=O)[O-])c1)C(=O)N1CCCCC1)c1cccs1 | -2% | -2% | 20µM* | -5 | 21 | -5%
N#Cc1nc(COc2ccccc2Cl)oc1N1CCCC1 | . | 20% | -8% | . | . | .
CCn1c(SCC(=O)N2CCN(c3ccccc3)CC2)nnc1-c1ccncc1 | -1% | -1% | 25µM* | -100* | 3 | 20µM*
CC(=O)Nc1ccn(-c2ccccc2)n1 | 5% | 11% | 4% | -119* | 5 | -14%
Cc1ccc2cc(C(c3nnnn3C3CCCC3)N(Cc3cccnc3)Cc3ccco3)c(=O)[nH]c2c1 (stereo unspecified) | -5% | 26%[38.3 µM] | ? | ? | 5 | -7%
